How the values were obtained:
Assay in all cases: PBM binding z-score (relative to random genomic background probes); higher = stronger binding; sequences stand for … in GC…GCGATTGACAGCGTAGAATGAAGG
[1] = tested on: FXR:RXRa (NR concentration 270 nM, RXRa partner concentration 90 nM)
In short: (§1)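 For binding z-scores, the reference was random background probes on custom Agilent 4×180K protein-binding microarrays. These arrays were incubated 1 h with ligand-free nuclear receptor dimers in PBS pH 7.4, 2% milk, 0.02% Triton X-100, 1 mM DTT, 0.2 mg/mL BSA and 0.4 mg/ml salmon testes DNA. Fluorescence was scanned after antibody detection of each partner (one per run) and regression-normalized.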

[2] = tested on: LXRa:RXRa (NR concentration 270 nM, RXRa partner concentration 90 nM)
In short: as §1

[3] = tested on: LXRa homodimer (NR concentration 270 nM)
In short: as §1

[4] = tested on: LXRb:RXRa (NR concentration 270 nM, RXRa partner concentration 90 nM)
In short: as §1

[5] = tested on: LXRb homodimer (NR concentration 270 nM)
In short: as §1

[6] = tested on: PPARa:RXRa (NR concentration 270 nM, RXRa partner concentration 90 nM)
In short: as §1

[7] = tested on: PPARg:RXRa (NR concentration 180 nM, RXRa partner concentration 90 nM)
In short: as §1

[8] = tested on: PPARg:RXRa 270nM:90nM, anti-RXR (NR concentration 270 nM, RXRa partner concentration 90 nM)
In short: as §1

[9] = tested on: PPARg:RXRa 30nM:10nM, anti-RXR (NR concentration 30 nM, RXRa partner concentration 10 nM)
In short: as §1

[10] = tested on: PPARg:RXRa 90nM:30nM, anti-RXR (NR concentration 90 nM, RXRa partner concentration 30 nM)
In short: as §1

Row | Sequence | PBM binding z-score [1] | PBM binding z-score [2] | PBM binding z-score [3] | PBM binding z-score [4] | PBM binding z-score [5] | PBM binding z-score [6] | PBM binding z-score [7] | PBM binding z-score [8] | PBM binding z-score [9] | PBM binding z-score [10]
1 | GGTACAGGGTCAGCTAGAGGCCAGAGTATGGAAA | 4.99 | 2.87 | -0.106 | 2.67 | -0.0836 | 4.62 | 4.12 | 3.78 | 0.502 | 2.27
2 | GCTTACGGGTCAAAGGTTATAGAATGAATAGAAT | 7.46 | 6.03 | 0.9 | 5.71 | 0.667 | 7 | 11.4 | 9.46 | 10.1 | 10.7
3 | CATACTGGGTCAGCTAGGCCAGAGTAGGGACGGC | 0.696 | 0.526 | -0.513 | 0.249 | -0.198 | 2.16 | 3.45 | 2.95 | 0.499 | 2.06
4 | CCTACTGGGCCAAGGGCATTGATCAGTCAAAGCA | -0.551 | -0.572 | -0.484 | -0.601 | -1.35 | 1.1 | 2.48 | 3.44 | 1 | 2.55
5 | CCTACTTGGCCAAAAAGGTCATTGATGCCGATAA | 4.39 | 4.79 | 3.93 | 4.61 | 1.27 | 4.7 | 1.74 | 3.04 | 0.755 | 1.87
6 | CCTCGGAGGACAGAAGGTCAGGGCTGTCCGCTTT | 1.42 | 1.47 | 0.0831 | 1.07 | -1.01 | 2.17 | -0.206 | 1.07 | -0.426 | 0.349
7 | CCTTACGGGTCAAGGTGATAGCACGGGTGGTACG | 5.64 | 3.5 | -0.313 | 2.67 | -0.389 | 4.8 | 4.43 | 4.52 | 1.62 | 3.34
8 | TGAACGAGGTTATAAGATCAGGGAACGTTGCAAA | 1.41 | 1.2 | -0.217 | 1.08 | -0.589 | 2.56 | 1.16 | 1.5 | 0.646 | 1.06
9 | CCGACTGGGGCAGAAAGGTTACAATACCATCCGG | 0.452 | 0.428 | -0.0734 | 1.17 | -0.707 | 2.02 | 1.77 | 2.68 | 0.821 | 2.01
10 | GCTATTAGTTGAAGGGGCAACCGAATGATTCTCG | -0.0427 | -0.304 | -0.118 | 0.151 | -0.16 | 0.84 | 0.924 | 2.1 | 0.49 | 1.65
11 | CAGCCTAGGTCAGGGGCAGTATAGGAGGAACGTT | 2.14 | 1.38 | -0.331 | 1.27 | -0.805 | 2.38 | 1.3 | 1.75 | 0.184 | 0.954
12 | CGAACTAGGTCATTGACAGAACAGTGAATAGTAA | 4.26 | 2.84 | 0.516 | 2 | 0.18 | 4.66 | 7.52 | 6.34 | 4.05 | 5.58
13 | CCTACTGGGCCAAAGGTAATTGATTCCAATGCTC | -0.451 | -0.199 | -0.379 | -0.0867 | -0.845 | 3.66 | 8.76 | 7.99 | 6.87 | 8.72
14 | AGAGTGAGGTTATTAAGATCAGGGAATTGCGGTC | 1.77 | 1.58 | 0.813 | 1.94 | 0.987 | 2.46 | 0.616 | 1.31 | 0.245 | 1.12
15 | CGAACTAGGTCATCCAGGACTGTGAATACATTGA | 4.52 | 2.4 | 0.426 | 2.06 | 0.107 | 4.84 | 7.64 | 6.38 | 4.23 | 5.82
16 | GAGACTGGGGCATCAGCAGGTTACCATAACTTAA | 0.0727 | 0.0866 | -0.0013 | 1.28 | 0.0718 | 1.73 | 1.71 | 1.63 | 0.0526 | 0.657
17 | AGAATGAGGTTATACGTAGATCAGGCAAGAAAGT | 1.83 | 1.82 | -0.142 | 1.29 | -0.0449 | 3.31 | 1.97 | 2.21 | 0.758 | 1.71
18 | GCTAGTTGGTCAGAAAAAGGTCACACACCGGTCG | 2.95 | 3.7 | 3.13 | 3.75 | 0.434 | 4.21 | 1.74 | 3.02 | 0.669 | 2.14
19 | TGAATGAGGTTAAAGATCACGGAACGTGGCGTCG | 3.68 | 2.87 | -0.664 | 2.2 | 0.233 | 5.33 | 7.54 | 7.16 | 6.14 | 7.59
20 | CCGACTGGGGCATAAGGTTACCATCAGCCAGCCC | 0.308 | 1.43 | -0.15 | 0.516 | -1.51 | 1.9 | 2.3 | 2.99 | 1.18 | 2.32
21 | CGTACAAGGTCAGAGAGGTCAGTGAATGCCGAGT | 6.42 | 5.64 | 3.38 | 4.41 | 0.711 | 5.09 | 4.76 | 4.98 | 1.97 | 3.42
22 | GCTAGTTGGTCAGTAAAAGTTCACACACCGGTCG | 0.899 | 2.22 | 4.58 | 1.73 | 0.297 | 1.95 | 0.79 | 1.98 | 0.387 | 1.5
23 | GCATATATGTAATACAAGGTGAAAGTCCGATTGT | 0.416 | 0.403 | 0.269 | 0.457 | 0.00515 | 1.08 | 1.35 | 0.83 | 0.428 | 0.72
24 | TCTTGAAGATCAACAGGAGGTTAAGAAAGATCGA | 0.539 | 1.27 | 0.226 | 1.15 | -0.64 | 1.41 | -0.0399 | 1.64 | 2.92 | 2.51
